Records with an inconclusive call do not appear. The source made the active and inactive calls. How the source made its calls, unless noted: active means hit-call score of the fitted dose curve at least 0.9, where 1 is the maximum; inactive means score below 0.9.

A short description of test [1]: CCTE_Padilla_ZF_Score.Living: CCTE's 144 Hour Post-fertilization zebrafish Assay Score for Viability, Padilla Lab (AID 2284410).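 Further: larval death at 6 dpf judged by absent heartbeat or coagulation.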 The method in brief: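 Wild-type zebrafish embryos were exposed singly from 6–8 hpf in sealed wells of Hanks' solution at 26C, then rinsed at 5 dpf. At 6 dpf, blinded assessors scored mortality (no heartbeat or coagulation) by stereomicroscopy, fitted against DMSO.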

Test [2] is described as follows: CCTE_Padilla_ZF_Score.Tail: CCTE's 144 Hour Post-fertilization zebrafish Assay Score for Tail Malformation, Padilla Lab (AID 2284414). The method in brief: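 Wild-type zebrafish embryos, one per well in 200 uL 10% Hanks', dosed at 6-8 hpf, sealed, and kept at 26 C on a 14:10 h light cycle. Chemical was rinsed out at 5 dpf. Blinded brightfield scoring of tail defects followed at 6 dpf.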

The nature of test [3]: CCTE_Padilla_ZF_Score.Blood_pooling: CCTE's 144 Hour Post-fertilization zebrafish Assay Score for Blood Pooling, Padilla Lab (AID 2284415). A digest of the protocol:
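Wild-type outbred zebrafish embryos, one per well in 10% Hanks', exposed from 6–8 hpf in sealed plates at 26C on 14:10 h light:dark, rinsed at 5 dpf. Blinded stereomicroscope scoring of blood pooling at 6 dpf; gain-of-signal versus DMSO.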

Test [4] can be described thus: CCTE_Padilla_ZF_Score.Any: CCTE's 144 Hour Post-fertilization zebrafish Assay Score for Any Mortality or Malformation, Padilla Lab (AID 2284416). The method in brief: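 Wild-type zebrafish embryos with chorions, one per well in 10% Hanks' from 6–8 hpf, dosed in sealed plates at 26 C, 14:10 h light:dark; rinsed at 5 dpf; blinded scoring at 6 dpf for death or malformation, versus DMSO.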

For test [5], the system named is TTR (gene 7276). Nature of the test: CCTE_GLTED_hTTR_0.125uM: CCTE's human Transthyretin (hTTR) Inhibition Assay, with 0.125uM TTR, Great Lakes Toxicology and Ecology Division (GLTED) Lab (AID 2284431).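 Further: hits lower the fluorescence signal relative to DMSO baseline.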 The method in brief:
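Probe-displacement format: chemicals competing for the T4 site release ANSA from 0.125uM TTR during a 2 h incubation, measured by fluorescence at 380 excitation and 475 emission.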

Test [6] concerns SRY-box transcription factor 2 (SOX2) Protein Expression, Deisenroth Lab, SOX2 (gene 6657). Briefly: CCTE_Deisenroth_DEVTOX-GLR_Endo_SOX2: CCTE's DevTox GLR-Endo Assay Evaluation of SRY-box transcription factor 2 (SOX2) Protein Expression, Deisenroth Lab (AID 2284412; active means hit-call score of the fitted dose curve at least 0.9, where 1 is the maximum). A digest of the protocol:
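RUES2-GLR human pluripotent cells were seeded 24 h, then differentiated 48 h with two chemical exposures 24 h apart. Cells were fixed, nuclei stained and imaged by high-content microscopy. Endpoint is %SOX2+ cells over cell count, minus 0.2% DMSO control; 10-point series 1 nM–200 uM.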

In test [7] the test system is SRY-box transcription factor 17 (SOX17) Protein Expression, Deisenroth Lab, SOX17 (gene 64321). Nature of the test: CCTE_Deisenroth_DEVTOX-GLR_Endo_SOX17: CCTE's DevTox GLR-Endo Assay Evaluation of SRY-box transcription factor 17 (SOX17) Protein Expression, Deisenroth Lab (AID 2284413). The method in brief:
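Seed RUES2-GLR cells 24 h; start endoderm differentiation; dose at 0 and 24 h (1 nM - 200 uM, 10 points); fix at 48 h, stain nuclei, image 5 fields/well; compute SOX17+/total cells vs 0.2% DMSO.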

Test [8] relates to Brachyury (BRA) Protein Expression, TBXT (gene 6862). Briefly: CCTE_Deisenroth_DEVTOX-GLR_Endo_BRA: CCTE's DevTox GLR-Endo Assay Evaluation of Brachyury (BRA) Protein Expression, Deisenroth Lab (AID 2284417). The method in brief: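 RUES2-GLR human pluripotent cells, seeded 24 h, then differentiated 48 h in defined media with two chemical exposures 24 h apart (10-point series, 1 nM - 200 uM). Fixed, nuclear-stained, imaged; endpoint is percent BRA+ cells minus 0.2% DMSO control.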

Test [9] is described as follows: CCTE_Deisenroth_DEVTOX-GLR_Endo_CellCount: Viability Assessment in CCTE's DevTox GLR-Endo Assay, Deisenroth Lab (AID 2284420). The method in brief:
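Viability in differentiating RUES2-GLR cultures is scored by fluorescent nuclear counts after 48 h and two 24-hourly chemical treatments, as percent change from the 0.2% DMSO control.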

Test [10] relates to SRY-box transcription factor 17 (SOX17) Protein Expression, Deisenroth Lab, SOX17 (gene 64321). Nature of the test: CCTE_Deisenroth_DEVTOX-GLR_Pluri_SOX17: CCTE's DevTox GLR-Pluri Assay Evaluation of SRY-box transcription factor 17 (SOX17) Protein Expression, Deisenroth Lab (AID 2284427; active means hit-call score of the fitted dose curve at least 0.9, where 1 is the maximum). A digest of the protocol: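 Seed cells 24 h; differentiate 48 h, dosing at 0 and 24 h (1 nM - 200 uM); fix, stain nuclei, image 5 fields per well; count SOX17+ cells over total cells and subtract 0.2% DMSO control.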

Test [11] deals with SRY-box transcription factor 2 (SOX2) Protein Expression, Deisenroth Lab, SOX2 (gene 6657). Briefly: CCTE_Deisenroth_DEVTOX-GLR_Pluri_SOX2: CCTE's DevTox GLR-Pluri Assay Evaluation of SRY-box transcription factor 2 (SOX2) Protein Expression, Deisenroth Lab (AID 2284428). A digest of the protocol:
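SOX2 expression frequency is scored in a human pluripotent reporter line, RUES2-GLR, exposed to chemicals twice over 48 h. Imaging-based SOX2+ cell percentage is normalized as change versus 0.2% DMSO.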

The test system of test [12] is Brachyury (BRA) Protein Expression, Deisenroth Lab, TBXT (gene 6862). Briefly: CCTE_Deisenroth_DEVTOX-GLR_Pluri_BRA: CCTE's DevTox GLR-Pluri Assay Evaluation of Brachyury (BRA) Protein Expression, Deisenroth Lab (AID 2284429; active means hit-call score of the fitted dose curve at least 0.9, where 1 is the maximum). A digest of the protocol:
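An inducible fluorescent BRA reporter in RUES2-GLR cells tracks mesoderm differentiation. Compounds (10 concentrations, 1 nM - 200 uM) are dosed twice within a 48-h differentiation. The endpoint subtracts the 0.2% DMSO control from percent BRA+ cells.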

A short description of test [13]: CCTE_Deisenroth_DEVTOX-GLR_Pluri_CellCount: Viability Assessment in CCTE's DevTox GLR-Pluri Assay Evaluation of Total Cell Counts, Deisenroth Lab (AID 2284430). A digest of the protocol:
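RUES2-GLR human pluripotent cells, seeded 24 h, then differentiated 48 h with two chemical exposures 24 h apart; 10-point series 1 nM - 200 uM. Fixed, nuclear-stained, imaged (5 fields/well); nuclei count as % change vs 0.2% DMSO.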

Regarding `C[Si](C)(C)C(F)(F)C(F)(F)C(F)(F)F`, the compound was classed as inactive in test [1], in [2], in test [3] and in test [4].

Regarding `O=C(Cl)C(F)(F)C(F)(F)C(F)(F)C(=O)Cl`, the outcome in [1], in test [2], in [3] and in test [4] was inactive.

For `O=S(=O)(O)c1ccc(N=Nc2c(O)ccc3cc(S(=O)(=O)O)ccc23)cc1`, the AC50 (as a rule, the concentration giving half of the maximal activity seen) in [5] was 17100 nM (active).

As for `NCC(F)(F)C(F)(F)C(F)(F)C(F)(F)F`, the compound was classed as inactive in test [1], in [2], in test [3] and in test [4].

As to `Nc1ccn([C@@H]2O[C@H](CO)[C@@H](O)[C@@H]2O)c(=O)n1`, the AC50 in test [6] was 4660 nM (active); in test [7] it was 539 nM (active); in [8], 4910 nM (active); in [9] it was 259 nM (active); in [10], 1680 nM (active); in [11] it was 244 nM (active). The AC50 in test [12] was 1740 nM (active); in [13], 234 nM (active).

Source of the values: PubChem BioAssay (EPA / NIEHS).
